We go through 22 molecules from article PMC12136788.

Sequences and labels used below:
T1: UNK ZnF1-3 (human, UniProt Q9C0B0 31-174)
T1 sequence: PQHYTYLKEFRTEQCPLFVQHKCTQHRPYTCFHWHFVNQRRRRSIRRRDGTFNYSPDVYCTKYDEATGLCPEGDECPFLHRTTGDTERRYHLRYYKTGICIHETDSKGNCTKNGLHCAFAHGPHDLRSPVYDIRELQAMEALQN

B1: 33187691_33187811_5116_3pUTR_ENSG00000170275_ENST00000320954|human|control|control (ssRNA)
RNA: GGGAGUUCUACAGUCCGACGAUCGCCUGCAGAACCAAACAGCAACCACUGAGCUCCAUGCUGAUGGGUCAAAGGACAAGCAAGGCAUCUUAGAGCAGGCCUGGAAGCUCCCACAAAGCUUACAAAUGUGUUUGUUUUUUCGAACAACAGAGGAUUGAGCAUCA
B2: chr6:38652254:38652255:-_ENSG00000124767_ENST00000373365|hu_hu|hu_hu_hu_mus_False|18_18 (ssRNA)
RNA: GGGAGUUCUACAGUCCGACGAUCCGAGAACUUCAUAGCAGGGAAGUCAAGCUUCUGCAGGAGGGUCAGUCCAAGAACCCUCGUAUAAAAAUCCAGGGACUUCUUAGGAUCCUUAAUUCGUAGCAUGGUUUGCUGCAGUAGAAACAACAGAGGAUUGAGCAUCA
B3: chr2:43450610:43450611:-_ENSG00000152518_ENST00000282388|hu_hu|motif|central (ssRNA)
RNA: GGGAGUUCUACAGUCCGACGAUCAGUUAAAUAGUUUUCAUAUUGAGUUGUGGUGCAGUGGUGCGAAUCAACUCAAAACAGCGGAAAAUUCAGCAGUUAUUCUCCAACAAUUACAAAGUAAGCUCUGCGCAAGGCUUCCAGAGGCAACAGAGGAUUGAGCAUCA
B4: chr17:36096658:36096659:-_ENSMUSG00000038762_ENSMUST00000043757|mus_mus|FALSE|FALSE (ssRNA)
RNA: GGGAGUUCUACAGUCCGACGAUCCUGCUUCUCGUACUGCUUUAGCAGCUCUUUCUGCUUCUGCUGGUACAUCUUCUUGAAGGUCAUGUAAUUGCCCCUGUAGUAAUGGAGCCGCUGGGUGUCCAGGUGGAUGAUAUCAGUGCACAACAGAGGAUUGAGCAUCA
B5: chrX:71549400:71549401:+_ENSMUSG00000019087_ENSMUST00000019231|mus_hu|mus_mus_mus_hu_False|28_98 (ssRNA)
RNA: GGGAGUUCUACAGUCCGACGAUCGCAGUAGGAAGAGCAAACCUUUCCAGUCCAGUGCGCUGCAGGGUGGGAAAGCAACAACACGGACACCGUCCCACCCUCAACCCUCUCAGGUGUACAGGGUCACACAAUCUGGGUCAAAGACAACAGAGGAUUGAGCAUCA
B6: chr13:100193180:100193181:-_ENSMUSG00000052727_ENSMUST00000064762|mus_mus|motif|central (ssRNA)
RNA: GGGAGUUCUACAGUCCGACGAUCAUAAUAUAAAGGCUAAAUAAAUUUAAGUUGGAAAACUGGAAGAUAACUCCAUCUUCGGUGAAAGAAAAGUCAACCAGAGGUCUGGAUUUGGCAAGAAGGCUAGAAAUUGUUUCUCUUCACCAACAGAGGAUUGAGCAUCA
B7: chr4:11091628:11091629:+_ENSMUSG00000028211_ENSMUST00000029865|mus_mus|motif|central (ssRNA)
RNA: GGGAGUUCUACAGUCCGACGAUCUUCUUUCUCACUGAAUUCUGGUUCUUGGCUGGAAGAAGUAGUGACUUCGCCGGCAAACAUUUUAUUCAGUCUCUGAAACAUUGUUAAGGCAAGAUUGAGAUUUUGGCUAGAUAUCUUUAUCAACAGAGGAUUGAGCAUCA
B8: chr17:65337090:65337091:-_ENSG00000197170_ENST00000584008|hu_hu|FALSE|FALSE (ssRNA)
RNA: GGGAGUUCUACAGUCCGACGAUCACCAGUCAUUUAAUAAAUUAUUUGGAUCCUUGGGUCUCUGGAAGUUGAUAAUUCCUGCUAAUCUGUCUACUUUAGCAAAGAUGGUCUUGUUAACUACUAGAUUUGAGAGAAAGGCUUCGGCAACAGAGGAUUGAGCAUCA
B9: chr13:100193180:100193181:-_ENSMUSG00000052727_ENSMUST00000064762|mus_mus|FALSE|FALSE (ssRNA)
RNA: B6 RNA with G80U, G81A
B10: chr1:182797045:182797046:+_ENSMUSG00000038806_ENSMUST00000038091|mus_hu|FALSE|FALSE (ssRNA)
RNA: GGGAGUUCUACAGUCCGACGAUCAGACUCAAGCUAAAUAGAAGAAAGAAAAUAACAGAAAUUAAUUAUAUAAACAAUUGAGAAAAAUAAAACCAAAGGUUGGUUCUUUAAAAGUUAUAUCGUCGGCCAGGCACGGUGGCUCACCAACAGAGGAUUGAGCAUCA
B11: 134340332_134340452_1702_CDS_ENSG00000130723_ENST00000357304|human|control|control (ssRNA)
RNA: GGGAGUUCUACAGUCCGACGAUCAGGGCCGUUUUCCUGGGGAGAUGCCUUCUCAGCACUUGGAGACCAGGGCACUUCCUUCUCUGCCUGCUUCCGGGCCUCACCUGCCUUUCGUGCCUGCUUACACUUCUGGUCCAGCUGCUUCAACAGAGGAUUGAGCAUCA
B12: 79156280_79159801_5654_CDS_ENSMUSG00000039414_ENSMUST00000097281|mouse|control|control (ssRNA)
RNA: GGGAGUUCUACAGUCCGACGAUCACUGCUGGCAGACCACAGGAAGAGCGCAAUGGCUGUGAGUGUGCUCACUUCGUCAGGUGCGGGCAUACAGUCAUCUGGUUGAGAAUAUUCCAGGAUGCAGGCAAGGGUGCUCCGGAUUAGCAACAGAGGAUUGAGCAUCA
B13: chr10:40656395:40656396:+_ENSMUSG00000019831_ENSMUST00000105509|mus_mus|FALSE|FALSE (ssRNA)
RNA: GGGAGUUCUACAGUCCGACGAUCUUGUGAUGGAGGAGAUGGAGGCAUUAAUGGAGCAUGGGGACCCGGGGCAGUAGAUGGUGCUGGAUGGAGCCCAGAGGGAGGAUGAGCAAGAGCUGCAACUGCGACAGGAGAUGAUGGCCGCAACAGAGGAUUGAGCAUCA
B14: chr4:144460044:144460045:+_ENSG00000153147_ENST00000283131|hu_mus|hu_hu_hu_mus_False|8_68 (ssRNA)
RNA: GGGAGUUCUACAGUCCGACGAUCACGGUCCAUAGCCUGAAGAUCAACUUGCGGAUUCCAAUCUGAGUCAUACAAAAUGACUACAUCAGCAGUUGCAAGAUUGAUGCCCAGACCACCAGCACGUGUGCUUAACAUGAAUACAAACAACAGAGGAUUGAGCAUCA
B15: chr22:19452774:19452775:-_ENSG00000070010_ENST00000399523|hu_hu|hu_hu_hu_mus_False|58_88 (ssRNA)
RNA: GGGAGUUCUACAGUCCGACGAUCCUUCUCAUUGUAGUUGAUAGCAAUCACAUCCCCAGUCGUCAGACAGGCGAAGUUCCUAAGUGCAUUUUCUAAUACCGCUUUAGGGUUGGUAAUAUCCAGGAAGUCUGGGCUCUGAGGCUGCAACAGAGGAUUGAGCAUCA
B16: 91655523_91655643_1000_CDS_ENSMUSG00000022961_ENSMUST00000114036|mouse|control|control (ssRNA)
RNA: GGGAGUUCUACAGUCCGACGAUCCUCCGAUGGUGCUUCUACAGGCUGCUCUGGCAAUCUUUGCACGUCAGUUGUAGAUGACUCUGGAAAAUCCAUUGUUGAUGGGCUUGGUUCAGGGUGCACCUCAGUAGGUGUCUCUGACACCAACAGAGGAUUGAGCAUCA
B17: chr16:2011185:2011186:+_ENSG00000140990_ENST00000268668|hu_hu|motif|central (ssRNA)
RNA: GGGAGUUCUACAGUCCGACGAUCCACGCGGCGGUACUGCCGGUGGUAGUAGUAAUACCUGUUCUUUGCGUGCUGCCGCUCGGUAAAUUCUCUCACGAGGGUCACGGGUCGGUCCACGAUGAGGUCGAACGCUUUCAUCAUGUACAACAGAGGAUUGAGCAUCA
B18: chr10:75542919:75542920:+_ENSG00000172586_ENST00000372833|hu_mus|FALSE|FALSE (ssRNA)
RNA: GGGAGUUCUACAGUCCGACGAUCUGAGAGUUCAUUGAAAAUAUUUCUCCAUUUUCAGAUGAGAUGAGAUUUGUUGGGAAAUCUCUGUAACAACUUGGUCAUCUUGUGGGGAGAUAAACUCUCGGACUGUCCCAGAGACUCCUGCAACAGAGGAUUGAGCAUCA
B19: chr15:85967975:85967976:+_ENSMUSG00000035900_ENSMUST00000088931|mus_mus|FALSE|FALSE (ssRNA)
RNA: GGGAGUUCUACAGUCCGACGAUCACAGAGCAUUUUAGGUUUAUUAAAUAAAAAUUAUAAUUUAUACAAGACUUUGUAUCUAAACAAGGUUUUCUUUUUUUAAAAAAAAAAGUGACAGAGGAUUUUUUUUCCUAUCAGUUCUUUCAACAGAGGAUUGAGCAUCA
B20: chr15:85967975:85967976:+_ENSMUSG00000035900_ENSMUST00000088931|mus_mus|motif|central (ssRNA)
RNA: B19 RNA with U80G, A81G
B21: chr5:162868235:162868236:+_ENSG00000113328_ENST00000340828|hu_hu|motif|central (ssRNA)
RNA: GGGAGUUCUACAGUCCGACGAUCCCAACACACCUUCUCCAAUACAAUCUUUUCCAUUCUCAUCAAGUCUGAAACCGUAAACCGGUAUUGACUUAUUCGGAUCAAGUCAGUUGCCAAUGGGACAUUCCUUUCCUCUUCUAUUGACAACAGAGGAUUGAGCAUCA
B22: chr9:14812383:14812384:-_ENSMUSG00000031934_ENSMUST00000164273|mus_mus|mus_mus_mus_hu_True|28_108 (ssRNA)
RNA: GGGAGUUCUACAGUCCGACGAUCAUAGCUCAAGUAGAUACACGCUAACAGUAUAAUGAUGAGUGUCAGCAGGCGGCAGCUAAUGUACUUGAUGAUUAAAUUAUUAGAGUUCUUUUUUGUCUUCAAGUACUGCUCCACAAUUGGCAACAGAGGAUUGAGCAUCA

Positions count from the first letter of the chain named. Whole data set: some 24,000 sequences, median “enrichment r” near 0.99, cut for the highest 2% near 3.7. The sample as a whole holds a higher share of the highest values than the screen did.

For the test, the target named is T1, UNK ZnF1-3. In words: nsRBNS (natural sequence RNA bind-n-seq); RBNS binding buffer (assumed for nsRBNS): 25 mM Tris pH 7.5, 150 mM KCl, 3 mM MgCl2, 0.01% Triton X-100, 500 ug/ml BSA, 20 U/ml SUPERase-In, 4 C; UNK is unkempt and MSI1 is Musashi-1; names of the RNAs are library labels; protein concentration not given here; high values mean tight binding.
The molecule B1 showed a binding signal of 1.65 enrichment R.
In turn, B2 returned a binding signal of 0.56 enrichment R.
B3: the binding signal was 1.75 enrichment R.
B4 returned a binding signal of 0.639 enrichment R.
On to B5, for which the binding signal came out at 0.931 enrichment R.
In the case of B6, the binding signal stood at 6.8 enrichment R.
Regarding B7, the binding signal was 0.789 enrichment R.
Take B8: the binding signal came out at 1.44 enrichment R.
Regarding B9, the binding signal turned out to be 3.86 enrichment R.
Regarding B10, the binding signal was determined as 14.2 enrichment R.
For the molecule B11, the binding signal was determined as 0.675 enrichment R.
Turning to B12, the binding signal amounted to 1.35 enrichment R.
As to B13, the binding signal came to 3.38 enrichment R.
As for B14, the binding signal came out at 0.925 enrichment R.
As to B15, the binding signal was found to be 0.785 enrichment R.
B16 returned a binding signal of 0.484 enrichment R.
Molecule B17 came in with a binding signal of 0.392 enrichment R.
Consider B18, for which the binding signal was determined as 0.344 enrichment R.
The figure for B19 is 4.57 enrichment R; for B20 it is 7.03 enrichment R.
B21: the binding signal worked out at 0.785 enrichment R.
B22 showed a binding signal of 1.06 enrichment R.
